From PubChem BioAssay AID977607 (Broad Institute, 2014) come the findings set out here.

Out of some 1,500 compounds screened, about 460 (31%) were called active. Roughly 1% stayed inconclusive and do not appear here. Only a sample is shown. Results with a measured potency or affinity are listed apart. Unmarked numbers belong to inactive results.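 How the source made its calls: active means curve reaches 40% activation over neutral controls at an AC40 no higher than the top valid tested concentration; inconclusive means no clear call, values can overlap the other calls; inactive means signal moving opposite to the expected increase, and the rest.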

A short description of the test: GLuc-reported insulin release enhancers, glucose-stimulated beta cells – cell-based, INS-1E, Gaussia luciferase, luminescence, cherry-pick, set 2, dose response (AID 977607).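 Further: 0% = median of the plate neutral control wells.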 Particulars: INS-1E GLuc insulin secretion reporter, 2-3 h, hits give high values; at 35 µM, 100% = signal doubled over neutral wells unless noted.
Take `Cc1nc2ccccc2c2oc(C(=O)N3CCCC(C)C3)cc12` (stereo unspecified): the max activation was -8.46% [at 11 µM, 100% = signal doubled over neutral wells]. `CCOC(=O)Cc1csc(NC(=O)c2ccc(OC)c(OC)c2)n1`: the max activation was 24.7%. Consider `COc1ccc(CCNC(=O)Cc2ccc3c(c2)OCO3)cc1OC`, for which the max activation was -22.4% [at 0.42 µM, 100% = signal doubled over neutral wells]. To `Cc1c(C(=O)N(C)CCc2cnn(C)c2)oc2c(F)cccc12` belongs -14.1% [at 3.8 µM, 100% = signal doubled over neutral wells]; to `CC(=O)Nc1ccc(S(=O)(=O)Nc2ccc3c(c2)n(C)c(=O)n3C)c(C)c1`, -23.1%; to `CCCCn1c(=O)n(C)c(=O)c2c3c(sc21)COC(C)(C)C3`, -17% [at 0.015 µM, 100% = signal doubled over neutral wells]. In the case of `COc1ccc(C(=O)Nc2ccccc2C(=O)NCc2cccnc2)cc1OC`, the max activation was 42.3% [at 0.42 µM, 100% = signal doubled over neutral wells]. To `O=C(NCc1cccnc1)c1cccc(S(=O)(=O)NCc2ccccc2)c1` belongs -24% [at 0.0016 µM, 100% = signal doubled over neutral wells]; to `c1ccc(CCN2CCN=C2Nc2ccccc2)cc1`, -31.5% [at 0.42 µM, 100% = signal doubled over neutral wells]; to `CN(C)C=NC(=O)c1ccc(N2CCN(c3ncc(C(F)(F)F)cc3Cl)CC2)cc1`, -20.4% [at 11 µM, 100% = signal doubled over neutral wells]. Turning to `CN(C)c1nc(=NCc2cccs2)ss1`, the max activation was -34.9% [at 11 µM, 100% = signal doubled over neutral wells].

In the case of `CCCc1cc(=O)oc2cc(OCC(=O)NC3CCN(Cc4ccccc4)CC3)ccc12`, the max activation is -23.5%. The figure for `CNC(=O)C1CC(=O)N(c2ccc(OCC(=O)Nc3ccccc3)cc2)C1` (stereo unspecified) is -14.9% [at 0.135 µM, 100% = signal doubled over neutral wells]; for `COc1cc2[nH]c3c(Cl)ncnc3c2cc1OC` it is -29.3% [at 3.8 µM, 100% = signal doubled over neutral wells]; for `CCCn1c(=O)c(C(=O)NCc2ccccc2)c(O)c2ccccc21` it is -28%. The figure for `O=C(CCc1nc2ccccc2c(=O)[nH]1)NNC(=O)c1cccc(Cl)c1` is -14.7% [at 0.015 µM, 100% = signal doubled over neutral wells]; for `COc1ccnc(N2CCN(c3cccc(C(F)(F)F)c3)CC2)c1C#N` it is 81.3%; for `CN(C)CCCN(C(=O)c1ccco1)c1nc2c(F)cccc2s1` it is -22.6% [at 0.015 µM, 100% = signal doubled over neutral wells]. Consider `CCOc1ccc2ccc(OCC)c(/C=N/n3cnnc3)c2c1`, for which the max activation is -33.7%. Take `Cc1cc2cc(C#N)c(N3CCOCC3)nc2cc1Cl`: the max activation is -10.5% [at 0.015 µM, 100% = signal doubled over neutral wells]. With `O=C1CC(=O)Nc2cc(S(=O)(=O)NCc3cccs3)ccc2N1`, the max activation was -18.8% [at 0.0016 µM, 100% = signal doubled over neutral wells]. As to `COc1ccc(CCNc2ccncn2)cc1OC`, the max activation is -13.5% [at 0.0016 µM, 100% = signal doubled over neutral wells]. As for `COc1ccc(CCNS(=O)(=O)c2ccc(Cl)s2)cc1OC`, the max activation was 28.1%.

As for `COc1ccc(CCNC(=O)C(=O)NN=C2CCCCCCC2)cc1OC`, the max activation is -11.7% [at 0.005 µM, 100% = signal doubled over neutral wells]. For the compound `COc1ccc(CCN=C(N)NS(=O)(=O)c2ccc(C)c(C)c2)cc1OC`, the max activation was 23.8% [at 0.0016 µM, 100% = signal doubled over neutral wells]. Take `CCOC(=O)c1c(S(=O)(=O)NCCc2ccc(OC)c(OC)c2)c(C)n(C)c1C`: the max activation is -18.5% [at 0.135 µM, 100% = signal doubled over neutral wells]. Consider `COc1ccc(CCN(C)C(=O)CCNS(=O)(=O)c2ccccc2C(F)(F)F)cc1OC`, for which the max activation was -10.8% [at 0.135 µM, 100% = signal doubled over neutral wells]. For `Cc1ccc(NC(=O)[C@@H](Cc2ccccc2)NC(=O)[C@H]2O[C@@H](n3ccc(=O)[nH]c3=O)[C@H](O)[C@@H]2O)cc1C`, the max activation is -17.1% [at 0.015 µM, 100% = signal doubled over neutral wells]. `COc1ccc(NC(=O)C2CCCN2S(=O)(=O)c2ccc3c(c2)CC(C)N3C(C)=O)cc1OC` (stereo unspecified): the max activation was -19.4% [at 0.005 µM, 100% = signal doubled over neutral wells]. Turning to `COc1cccc(NC(=O)CN(C)C(=O)Cn2[nH]c(=O)c3ccccc3c2=O)c1`, the max activation is -27.7% [at 1.2 µM, 100% = signal doubled over neutral wells].

Take `COc1cc2c(cc1OC)C(CSc1ccccc1C(=O)O)=NC(C)(C)C2`: the max activation is 30.8%.

On to `O=C(NCC1(O)CCCCC1)C1CCC(=O)N(Cc2ccccc2F)C1` (stereo unspecified), for which the max activation was -16.4%.

Turning to `CN(C(=O)COC(=O)c1cccs1)c1ccccc1`, the max activation is -16.8% [at 0.0016 µM, 100% = signal doubled over neutral wells].

With `CCOC(=O)c1sc(NC(C)=O)nc1-c1ccccc1`, the max activation is -16.3% [at 0.046 µM, 100% = signal doubled over neutral wells]. Turning to `O=C(Nc1cccnc1)c1cnn2c(C(F)F)cc(C3CC3)nc12`, the max activation is 30.2% [at 11 µM, 100% = signal doubled over neutral wells]. To `Cc1cc(C(F)F)n2ncc(C(=O)NCc3ccc(F)cc3)c2n1` belongs -18% [at 1.2 µM, 100% = signal doubled over neutral wells].
